# NPR1 antag: Natriuretic polypeptide receptor (hNpr1) antagonism - Primary qHTS | HEK293 hNpr1 GloSensor cGMP, ANP-stimulated luminescence | 76,000 compounds, 1.6% hits | Atrial natriuretic peptide receptor 1 (Homo sapiens), P16066 | Potency, µM (series often up to 46.3 µM), actives largely listed as inhibitors; calls by dose curve; also: nearly all actives have a fitted effect of over 60% in size
# Target sequence (P16066 whole entry, looked up): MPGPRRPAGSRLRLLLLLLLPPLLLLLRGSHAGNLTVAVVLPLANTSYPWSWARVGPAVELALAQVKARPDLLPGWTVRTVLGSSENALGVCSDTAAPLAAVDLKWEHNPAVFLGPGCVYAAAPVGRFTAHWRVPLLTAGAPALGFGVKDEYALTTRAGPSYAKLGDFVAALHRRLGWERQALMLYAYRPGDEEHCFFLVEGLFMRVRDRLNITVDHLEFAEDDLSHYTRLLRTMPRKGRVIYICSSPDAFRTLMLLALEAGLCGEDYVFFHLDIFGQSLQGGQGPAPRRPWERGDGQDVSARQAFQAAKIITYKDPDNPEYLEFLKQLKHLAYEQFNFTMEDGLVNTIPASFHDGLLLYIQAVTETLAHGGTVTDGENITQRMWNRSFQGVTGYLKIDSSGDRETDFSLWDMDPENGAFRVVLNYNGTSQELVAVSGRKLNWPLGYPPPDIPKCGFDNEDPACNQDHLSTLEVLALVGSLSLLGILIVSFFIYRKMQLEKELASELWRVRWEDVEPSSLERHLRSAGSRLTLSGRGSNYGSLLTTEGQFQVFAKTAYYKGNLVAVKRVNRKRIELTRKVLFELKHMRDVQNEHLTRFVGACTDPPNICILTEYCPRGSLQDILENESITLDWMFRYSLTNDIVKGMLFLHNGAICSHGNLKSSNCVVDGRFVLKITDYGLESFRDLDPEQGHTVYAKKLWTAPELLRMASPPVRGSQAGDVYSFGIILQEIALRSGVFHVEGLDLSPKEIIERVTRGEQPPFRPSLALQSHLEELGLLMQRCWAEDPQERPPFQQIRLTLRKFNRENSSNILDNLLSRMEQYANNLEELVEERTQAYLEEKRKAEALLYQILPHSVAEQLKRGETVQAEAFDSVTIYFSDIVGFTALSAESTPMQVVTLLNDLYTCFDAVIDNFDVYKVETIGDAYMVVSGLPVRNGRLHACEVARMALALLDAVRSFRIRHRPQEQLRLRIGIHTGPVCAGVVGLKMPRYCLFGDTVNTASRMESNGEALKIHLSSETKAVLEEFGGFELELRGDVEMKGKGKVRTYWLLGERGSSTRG
#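 Compound pre-incubated 30 min at room temperature on GloSensor-loaded HEK293 cells stably carrying hNpr1 and the pGS-40F cGMP biosensor. Stimulation uses hNppA at 0.1 nM final; luminescence is taken at baseline and 20 min post-agonist.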
# HEK cytotox: Cytotoxic Profiling in HEK 293 Cell Line of Diverse Libraries Using Quantitative High-Throughput Screening; HEK 293 viability, ATP luminescence (CellTiter-Glo), 48-72 h; Potency, µM (top dose mostly 115 µM), actives largely listed as inhibitors; 94,000 compounds, 6.6% hits; also: nearly all actives have a fitted effect of over 60% in size
#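 HEK 293 cells seeded at 250 cells/well were exposed to compound for 48 or 72 hr at 37 degree Celsius. Viability taken as ATP content by CellTiter-Glo luminescence.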
# FLuc inh-1: Firefly luciferase inhibition profiling of diverse chemical library using quantitative high-throughput screening | Luciferin 4-monooxygenase (Photinus pyralis), P08659 | purified P. pyralis luciferase, luminescence, biochemical | Potency, µM (titrated, usually from 115 µM), most hits filed as inhibitors | 76,000 compounds, 2.5% hits | AID 1347043, 2019; also: nearly all actives have a fitted effect of over 65% in size
#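 Biochemical qHTS: compound (6-point titration) added to 10uM D-luciferin plus 10uM ATP in Tris acetate pH 7.5 buffer with Mg, Tween-20 and BSA, then purified enzyme at 10nM; light output imaged.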
# NIH3T3 tox: Cytotoxic Profiling in NIH 3T3 Cell Line of Diverse Libraries Using Quantitative High-Throughput Screening; NIH 3T3 viability, CellTiter-Glo ATP luminescence, 48-72 h; Potency, µM (doses to about 96.7 µM), actives largely listed as inhibitors; 94,000 compounds, 4.3% hits; AID 1345082, 2018; also: nearly all actives have a fitted effect of over 55% in size
#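 ATP-dependent luminescence (CellTiter-Glo) served as the viability signal for NIH 3T3 cells treated with compound for 48 or 72 hr at 37 °C.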
# FLuc SDR no ATP: Firefly luciferase (FLuc-C-HiBiT) SDR gain of signal screen - without ATP; Potency, µM (titrated, usually from 32.7 µM), most hits filed as activators; shares compounds with FLuc inh-1; AID 1963318, 2024; Purified FLuc-C-HiBiT, Nano-Glo HiBiT luminescence, no ATP; 1,300 compounds, 7.8% hits; also: nearly all actives have a fitted effect of over 55% in size
# FLuc SDR ATP: Firefly luciferase (FLuc-C-HiBiT) SDR gain of signal screen - plus ATP; shares compounds with FLuc inh-1; purified FLuc-C-HiBiT + ATP, HiBiT complementation luminescence; Potency, µM (titrated, usually from 32.7 µM), usual class: activators; 1,300 compounds, 8.7% hits;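 also: signal reports ligand binding via conformational change of the enzyme rather than luciferase catalysis; nearly all actives have a fitted effect of over 55% in size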
# FLuc inh-2: Firefly luciferase (FLuc-C-HiBiT) enzymatic inhibition screen - Functional assay; shares compounds with FLuc inh-1; purified FLuc-C-HiBiT enzyme, luciferin luminescence; Potency, µM (series often up to 32.7 µM), hits mostly inhibitors; 1,300 compounds, 42% hits; also: nearly all actives have a fitted effect of over 70% in size
# Numbers stand for hits; i = inactive; ? = inconclusive; nt = no result given. Compounds with a hit are over-represented: about 11% of the library has one in this group of screens. Unless noted, calls follow the shape of the dose curve; as a rule, active = well fitted curve in the direction sought with a large enough effect; inconclusive = small, poorly fitted or top-dose-only effect, or another doubt; inactive = no such curve, though single readings can be large; an effect the other way counts as inactive or inconclusive.
SMILES,NPR1 antag,HEK cytotox,FLuc inh-1,NIH3T3 tox,FLuc SDR no ATP,FLuc SDR ATP,FLuc inh-2
Cc1noc2c(N(C)C)cc(-c3cccnc3)nc12,i,i,i,?,nt,nt,nt
Cc1ccc(NC(=O)C2CCN(c3nc(-c4ccc(C(C)C)cc4)no3)CC2)c(Cl)c1,nt,nt,nt,nt,i,?,?
CN1c2cc(C(=O)Nc3cccc(OC(F)(F)F)c3)ccc2C(=O)N2CCCCCC21 (stereo not given),i,?,i,i,nt,nt,nt
COc1ccc(CCNC(=O)C2CCCN(c3nc4c(C)cc(C)cc4s3)C2)cc1OC (stereo not given),nt,nt,nt,nt,i,i,?
O=C(NCc1ccccc1Cl)C1CCN(C(=O)c2ncn3c2COC(c2ccccc2)C3)CC1 (stereo not given),i,i,14µM,i,i,?,?
O=C(NCCc1cccnc1)c1cccc2c1CCN2C(=O)Nc1ccc(F)cc1,11µM,45µM,0.4µM,i,i,0.35µM,0.22µM
CS(=O)(=O)N1CCCC1Cc1noc(-c2ccccc2)n1 (stereo not given),nt,i,nt,i,nt,nt,nt
Cc1ccc(C)c(N2CCN(C(=O)C3CCN(c4nc(-c5ccc(C(C)C)cc5)no4)CC3)CC2)c1,nt,nt,nt,nt,i,?,?
COCC(=O)NC1CCN(c2ccc3nnc(-c4ccccc4)n3n2)C1 (stereo not given),nt,i,nt,?,nt,nt,nt
COC(=O)CNC(=O)c1ccc2nnc(-c3cc(F)ccc3F)n2c1,nt,i,nt,i,nt,nt,nt
COCc1ccccc1-c1cn(C)c(=O)n2cc(COc3ccc(Cl)cc3)nc12,?,?,i,?,nt,nt,nt
COc1ccccc1-c1ccc(CN2CCN(c3ccc(Cl)nn3)C(=O)C2)cc1,i,i,i,i,nt,nt,nt
CN(C)[S+](=O)([O-])c1ccc2c(c1)OCCN(Cc1cc(F)ccc1F)C2,i,?,i,?,nt,nt,nt
COc1ccccc1C(=O)Nc1onc2c1CCCC2,nt,nt,nt,nt,i,?,9.89µM
COc1ccc(-c2c(C(=O)NC3CC3)nc3sccn23)cc1,nt,i,nt,i,nt,nt,nt
Cc1ccc(NC(=O)c2oc3ccc4c(c3c2C)C(=O)CC(C)(C)O4)c(C)c1,nt,nt,nt,nt,i,?,?
COC(=O)N[C@@H]1C[C@H]2C[C@@H](C(C)C)OC[C@@]2(c2ccccc2)C1,nt,?,nt,i,nt,nt,nt
Cc1cccc(CNC(=O)Cc2csc3ccccc23)c1,nt,nt,nt,nt,i,i,i
CN1CCOc2nc(-c3cccc(OC(F)(F)F)c3)ncc2C1=O,?,?,3.2µM,?,i,?,?
Cc1cccc(CCNC(=O)c2sc3nc4n(c(=O)c3c2C)CCCC4)c1,nt,nt,nt,nt,i,i,i
C[C@@H]1C(=O)O[C@H]2[C@H]1CC[C@@]1(C)Cc3sc(NCc4ccccc4)nc3[C@@H](C)[C@H]21,?,?,3.5µM,?,?,i,7.2µM
O=C(c1ccc(C(F)(F)F)cc1)N1CCCC(c2nn(-c3ccccn3)c(=O)[nH]2)C1 (stereo not given),nt,i,nt,i,nt,nt,nt
COc1ccc(OC)c(S(=O)(=O)N2CC(CNC(=O)C3CC3)C3(CCCCC3)C2)c1 (stereo not given),nt,?,nt,i,nt,nt,nt
COc1ccc(CNc2ncnc3c2CN(C2CCCNCC2)C(=O)CN3C)cc1 (stereo not given),nt,i,nt,i,nt,nt,nt
O=C(C1CCCC1)N1CCN(c2ccnc3ccnn23)CC1,nt,i,nt,i,nt,nt,nt
SMILES,NPR1 antag,HEK cytotox,FLuc inh-1,NIH3T3 tox,FLuc SDR no ATP,FLuc SDR ATP,FLuc inh-2
O=C(NCc1ccco1)C1CCN(C(=O)c2ncn3c2COC(c2ccccc2)C3)CC1 (stereo not given),i,i,5µM,i,i,2.5µM,2.5µM
COc1ccc(-c2cc(N3CCCC(NC(=O)c4cccc(OC)c4)C3)n[nH]2)cc1 (stereo not given),i,25.1µM,7.08µM,?,i,i,?
O=C(NC1CN(c2ccnc3ccnn23)C1)c1ccccc1F,nt,i,nt,?,nt,nt,nt
COC(=O)c1c(-c2cccs2)csc1NC(=O)c1ccc(C)cc1,nt,nt,nt,nt,i,i,?
O=C(c1ccc2c(c1)OCO2)N1CCCC(n2cc(-c3nc(C4CC4)no3)nn2)C1 (stereo not given),i,?,i,?,nt,nt,nt
Cc1ccc2nc(-c3ccc(NC(=O)COc4ccc(Cl)c(C)c4)cc3)sc2c1,nt,nt,nt,nt,i,i,i
N#Cc1cccc(-c2cn3c(n2)N(C(=O)Cc2cccs2)CCC3)c1,i,i,i,i,nt,nt,nt
CCC(C(=O)NCCn1ccn2nc(-c3ccc(OC)cc3)cc2c1=O)c1ccccc1 (stereo not given),i,?,8.9µM,?,i,i,?
c1ccc(Oc2cc3c(cn2)NCCN(Cc2cnc[nH]2)C3)cc1,i,?,i,i,nt,nt,nt
CC1(C)[C@H](Cc2cc(CN3CCCCC3)on2)C[C@@H]1NC(=O)c1ccccc1,i,?,i,?,nt,nt,nt
O=C(NCCCc1ccccc1)C1CCN(c2nc3ncccc3o2)CC1,nt,i,nt,i,nt,nt,nt
O=C(NCc1ccco1)c1cccc2c1CCN2C(=O)Nc1ccc(F)cc1,?,?,2.2µM,?,?,1.8µM,1.1µM
CN1CCN(c2ccc(-c3cccc(N)c3)nn2)CC1,?,i,11µM,i,i,?,6.2µM
CN(Cc1ccccc1)Cc1cn([C@H]2CO[C@H]3[C@@H]2OC[C@@H]3NS(=O)(=O)c2cccs2)nn1,i,?,i,?,nt,nt,nt
CC(C)(C)CN1CCNc2cc(Nc3ccccc3)ncc2C1,?,?,2.24µM,50.1µM,?,i,7.18µM
CN1c2cc(C(=O)Nc3ccc4c(c3)OCCO4)ccc2C(=O)N2CCCCC21 (stereo not given),i,?,7.9µM,?,?,?,9.9µM
COCCN1CCCCCC(O)c2cc(C(=O)NCc3cc(OC)ccc3OC)ccc21 (stereo not given),i,?,i,?,nt,nt,nt
COc1cc(OC)cc(C(=O)Nc2ccc(-c3nc4ccccc4s3)cc2C)c1,nt,nt,nt,nt,i,i,i
CN1CCCCCCN(C(=O)Nc2ccc3c(c2)OCCO3)CCC1=O,i,i,4.5µM,i,i,?,9.9µM
c1ccc(-c2ccnc(NCCc3c[nH]c4ccccc34)n2)nc1,i,?,8.9µM,?,i,i,?
NS(=O)(=O)c1cccc(N=Cc2c(O)[nH]c3ccccc23)c1,nt,nt,nt,nt,i,i,i
Cc1ccc(C(=O)N2CCC3(CC2)NC(=O)N(c2ccccc2Cl)N3)cc1,i,?,i,?,nt,nt,nt
COCCN1C(=O)CS(=O)(=O)C12CCN(C(=O)Cc1cccc(OC)c1)CC2,i,?,i,i,nt,nt,nt
COc1ccc(CN2CCC3(C2)C(=O)Nc2ccccc23)cc1 (stereo not given),nt,?,nt,i,nt,nt,nt
COc1ccc2nc(-c3ccc(Oc4ccccc4)cc3)sc2c1,nt,nt,nt,nt,i,?,11µM
